In the library only some 21% were active in any assay of this set; here they are far more common.
Pf growth 48h: P. falciparum growth inhibition at 48 hours (one generation). hit rate 5.9% among 310,000. Potency, µM (series often up to 28.7 µM), most hits filed as inhibitors. P. falciparum luciferase growth in erythrocytes, 48 h. AID 504832
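Read-out is firefly luciferase luminescence from an integrated reporter in P. falciparum, so falling signal marks reduced parasite growth. Infected erythrocytes were at 2% hematocrit and 0.1% parasitemia (final) in Albumax-supplemented RPMI 1640.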
Shiga inhibitor: Shiga toxin inhibition | AID 2315 | inhibition, % at 38.7 µM | Vero cells, Shiga toxin protein synthesis inhibition reporter | hit rate 9.2% among 290,000; in the data active means inhibition mostly above about 28%, no sharp cut-off; inactive means mostly below about 43%
CHX counter: affects cycloheximide protein synthesis inhibition readout, counter-screen; max response, %; AID 2314; hit rate 12% among 300,000; cell reporter, cycloheximide protein synthesis inhibition counterscreen; in the data active means max response mostly above about 13%, no sharp cut-off; inactive means mostly below about 14%; further: read at 38.3 µM for the half of the compounds with a filed dose
Sm TGR inh: blocks Schistosoma mansoni thioredoxin glutathione reductase. Q962Y6. purified TGR, DTNB reduction, TNB absorbance 405 nm. Potency, µM (doses to about 114 µM), hits mostly inhibitors. hit rate 3% among 360,000; further: nearly all actives have a fitted effect of over 60% in size
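First, TGR (20 nM dispensed) and NADPH were mixed with compound. Second, a 15 min room-temperature incubation followed. Third, further NADPH and then DTNB were added to start the reaction. Finally, TNB absorbance was monitored kinetically.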
Pf growth 96h: inhibits malaria parasite growth, 96 h; hit rate 6.9% among 320,000; P. falciparum luciferase reporter growth, 96 h; Potency, µM (top dose mostly 28.7 µM), usual class: inhibitors; AID 504834
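Two-generation exposure (96 h) targets delayed-death phenotype. Reporter parasites carrying integrated firefly luciferase, in red cells at 2% hematocrit and 0.05% parasitemia final, kept at 37 C, 5% CO2; luminescence loss indicates inhibition.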
NS1 function inh: blocks influenza NS1 protein function. Potency, µM (doses to about 46.1 µM). hit rate 0.4% among 270,000; calls by dose curve; further: actives are rising curves; nearly all actives have a fitted effect of over 50% in size
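A cell-based growth assay was used: compounds that relieve NS1-induced slow growth of budding yeast raise OD600. Assay medium was yeast nitrogen base with ammonium sulphate and -URA supplement, pH 6.0, with 2% galactose.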
Numbers stand for hits. Unless noted, the call rests on the fitted dose curve; in most records, active means well fitted curve in the direction sought with a large enough effect; inconclusive means small, poorly fitted or top-dose-only effect, or another doubt; inactive means no such curve, though single readings can be large; an effect the other way counts as inactive or inconclusive.

Screening CN(C)CCN(C(=O)c1cccs1)c1nc2cc3c(cc2s1)OCCO3 returned Pf growth 48h inactive, Shiga inhibitor inactive, CHX counter 51, Sm TGR inh inactive, Pf growth 96h inactive and NS1 function inh inactive.
`CC1(C)NC(=O)N(CC(O)CN2CCCCC2)C1=O` (centres undefined) gave Pf growth 48h inactive, Shiga inhibitor inactive, CHX counter inactive, Sm TGR inh inactive and NS1 function inh inactive.
COC(=O)c1ccn(-c2nc(-c3ccc(Cl)cc3)cc(C(F)(F)F)n2)n1 was read as Sm TGR inh inactive.
CCc1ccc(-c2csc(NC(=O)C3CC(=O)N(c4ccc5c(c4)OCCO5)C3)n2)cc1 (centres undefined) was read as Pf growth 48h inactive, Shiga inhibitor active, CHX counter 14, Sm TGR inh inactive, Pf growth 96h inconclusive and NS1 function inh inconclusive.
Screening COc1ccc2[nH]c(=O)c(CN(C(=O)c3ccco3)C(C)C)cc2c1 returned Pf growth 48h inactive, Shiga inhibitor inactive, CHX counter inactive, Sm TGR inh inactive, Pf growth 96h inactive and NS1 function inh inactive.
Cc1cccc(C)c1NC(=O)NNC(=O)c1cc(C(C)(C)C)nn1Cc1ccccc1 was read as Pf growth 48h inconclusive, Shiga inhibitor inactive, CHX counter inactive, Sm TGR inh inactive, Pf growth 96h inconclusive and NS1 function inh inactive.
O=C(CS(=O)(=O)Cc1ccccc1)Nc1ccc(S(=O)(=O)N2CCOCC2)cc1 was read as Pf growth 48h inactive, Shiga inhibitor inactive, CHX counter inactive, Sm TGR inh inactive, Pf growth 96h inactive and NS1 function inh inactive.
Screening O=S(=O)(NCC1NCCc2ccccc21)c1ccccc1 (centres undefined) returned Pf growth 48h inconclusive, Shiga inhibitor inactive, CHX counter inactive, Sm TGR inh inactive and Pf growth 96h inactive.
Screening CC(Nc1nc(Nc2ccc(F)cc2)nc(SCC(N)=O)n1)c1ccccc1 (centres undefined) returned Pf growth 48h inconclusive, CHX counter inactive, Sm TGR inh inactive, Pf growth 96h inconclusive and NS1 function inh inconclusive.
Screening Nn1cnnc1SCC(=O)Nc1ccc2c(c1)OCCO2 returned Pf growth 48h inactive, Shiga inhibitor inactive, CHX counter 12, Sm TGR inh inactive, Pf growth 96h inactive and NS1 function inh inactive.
COc1cc2c(cc1NC(=O)C(C)Sc1nc3ccccc3n1C)oc1ccccc12 (centres undefined) was read as Pf growth 48h 11.7µM, Shiga inhibitor inactive, CHX counter inactive, Sm TGR inh inactive, Pf growth 96h 7.38µM and NS1 function inh inactive.
For CC1(OC(=O)CCc2ccccc2)C(=O)C=C2C=C(c3ccc(C#N)cc3)N(C3CCCC3)C=C2C1=O (centres undefined) the results were Pf growth 48h inconclusive, Shiga inhibitor inactive, CHX counter inactive, Sm TGR inh inactive, Pf growth 96h inconclusive and NS1 function inh inactive.
`CC(C)OC(=O)n1c(=S)oc2ccccc21` gave Shiga inhibitor 67.9, CHX counter 44.1, Sm TGR inh inactive, Pf growth 96h inactive and NS1 function inh inactive.
For COc1cc2c(cc1N/C=C(\C#N)c1nc(-c3ccc(F)cc3)cs1)oc1ccccc12 the results were Pf growth 48h 9.28µM, Shiga inhibitor inactive, CHX counter inactive, Sm TGR inh inactive, Pf growth 96h inconclusive and NS1 function inh inactive.
For CC(=O)c1ccc(OCC(=O)N2CCN(S(=O)(=O)c3ccc(C)cc3C)CC2)cc1 the results were Pf growth 48h inconclusive, Shiga inhibitor inactive, CHX counter inactive, Sm TGR inh inactive, Pf growth 96h 9.3µM and NS1 function inh inactive.
CCC1CCCCN1c1ccc([N+](=O)[O-])cc1/C=N/NC(=O)Cn1c2ccccc2c(=O)c2ccccc21 (centres undefined) was read as Pf growth 48h inconclusive, Shiga inhibitor inactive, CHX counter inactive, Sm TGR inh inactive and NS1 function inh inactive.
`Cc1noc(C)c1C(=O)Nc1cccc(S(=O)(=O)N2CCCCC2)c1` gave Pf growth 48h inactive, Sm TGR inh inactive and Pf growth 96h 8.28µM.
CC(C)c1cc(C(=O)N2CCCC(N3CCN(c4ccc(F)cc4)CC3)C2)no1 (centres undefined) was read as Pf growth 48h inconclusive, Shiga inhibitor inactive, CHX counter inactive, Sm TGR inh inactive, Pf growth 96h inactive and NS1 function inh inactive.
